Screening results: PubChem BioAssay, National Center for Advancing Translational Sciences (NCATS)
D1 potentiator: enhances dopamine response at the human D1 receptor | AID 504651 | HEK293 TREx D1 cells, calcium flux, dopamine EC20 potentiation | P21728 | potentiation, % at 10 µM | 360,000 tested, 0.036% active; in the data active means potentiation above about 30%
DRD3 antagonist: blocks the human D3 dopamine receptor; P35462; D3R cells, DiscoveRx beta-arrestin luminescence, antagonist mode; stronger effect = lower value; max response, negative = inhibition, %; 360,000 tested, 2.5% active; AID 652054; in the data active means max response below about -50%
Target sequence (P35462 whole entry, looked up): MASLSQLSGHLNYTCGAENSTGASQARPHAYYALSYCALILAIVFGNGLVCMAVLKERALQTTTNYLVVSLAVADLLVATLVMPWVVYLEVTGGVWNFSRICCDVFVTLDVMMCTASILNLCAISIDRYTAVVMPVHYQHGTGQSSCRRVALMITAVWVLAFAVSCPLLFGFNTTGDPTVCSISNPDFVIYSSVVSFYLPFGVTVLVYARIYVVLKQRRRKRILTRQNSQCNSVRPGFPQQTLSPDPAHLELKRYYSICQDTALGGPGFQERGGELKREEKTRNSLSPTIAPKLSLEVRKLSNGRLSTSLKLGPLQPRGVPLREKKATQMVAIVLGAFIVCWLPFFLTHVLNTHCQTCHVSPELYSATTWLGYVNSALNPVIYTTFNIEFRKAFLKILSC
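Cells expressing the human receptor were seeded at 1500 cells/well, incubated overnight at 37 degrees C in 5% CO2, then exposed to library compounds with dopamine controls for 90 minutes at 37 degrees C before luminescent detection.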
D1 ag: agonists of human D1 dopamine receptor | P21728 | HEK293 T-REx D1 cells, calcium flux, agonist mode | activation, % at 2 µM | 360,000 tested, 1% active; in the data active means activation above about 30%
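Tetracycline-induced HEK293 TREx D1 cells, force-coupled to calcium signalling, were dye-loaded with a no-wash calcium kit. Compound was pin-added after a 10 s baseline. Fluorescence was read kinetically at 1 cycle/s for 180 s, with calcium rises flagged as agonism.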
D3 ag: D3 dopamine receptor (human) agonism | D3R DiscoveRx beta-arrestin cells, luminescence, 90 min | max activation, % | 410,000 tested, 0.58% active; in the data active means max activation above about 30%
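Agonist mode: compounds and dopamine controls were applied to plated cells for 90 min at 37 degrees C after an overnight attachment at 1500 cells/well. Luminescent read-out followed 30 - 60 minutes at room temperature with DiscoveRx detection reagent.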
D1 antag: antagonists of human D1 dopamine receptor. 360,000 tested, 3.2% active. P21728. activity change, negative = inhibition, % at 10 µM. HEK293 TREx D1 cells, calcium flux, dopamine EC80; stronger effect = lower value. AID 504652; in the data active means activity change below about -30%
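HEK293 T-REx cells expressing inducible, force-coupled D1 receptor; no-wash Ca dye, 30–90 min RT. Cmpd → 180 s read at 1 Hz → EC80 DA → 180 s read.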
Hits are given with their value; n = inactive; u = inconclusive; x = no result shown. Sampled rows, rich in hits. Any-hit rate of the full collection: about 6.1%.

SMILES | D1 potentiator | DRD3 antagonist | D1 ag | D3 ag | D1 antag
O=C(COC(=O)/C=C/c1ccco1)NCCc1ccccc1 | n | n | n | n | n
O=[N+]([O-])c1ccc(N2CCOCC2)cc1O | n | n | n | n | n
CC(=O)Nc1ccc(SCc2c(C)noc2C)cc1 | n | n | n | n | n
COc1ccccc1C(=O)Nc1ccc(C(=O)N2CCCC2)cc1 | n | n | n | n | -71
CCOC(=O)C1CCCN(C(=O)c2cc(-c3ccco3)nc3ccccc23)C1 (centres undefined) | x | n | x | n | x
Cc1ccc(-n2ncc3c(NC4CCCCC4)ncnc32)cc1C | n | x | n | n | n
Cc1ccc(/C=N/NC(=O)Cn2cnc3ccccc32)cc1 | n | n | n | n | -43
CN(C)C(CNC(=O)c1cc(S(=O)(=O)N(C)c2ccccc2)ccc1Cl)c1cccs1 (centres undefined) | n | n | n | n | -44.0
Cc1ccc2nc(Cl)c3cc(C(=O)NCCCN4CCCC4)sc3c2c1 | n | -59.5 | n | n | n
CCOc1ccccc1C(=O)NCCN1CCC(n2c(=O)[nH]c3ccccc32)CC1 | x | n | x | n | x
CCOC(=O)C1=C[C@@H](C(C)(C)C)N(S(=O)(=O)c2ccc(C)cc2)[C@H]1c1cccc(Cl)c1 | x | n | x | n | x
COc1cccc(CN2CC(C(=O)NCCSc3nnnn3C)CCC2=O)c1 (centres undefined) | n | n | n | n | -36.8
CCc1ccc(NC(=O)C(C)OC(=O)c2cc(=O)[nH]c3ccc(S(=O)(=O)Nc4ccc(F)cc4)cc23)cc1 (centres undefined) | n | n | n | n | -37
O=C1NC[C@H](CCCCN2C[C@H](Cc3ccccc3)N(CCc3ccc(O)cc3)C(=O)C2=O)N(CCc2ccc(O)cc2)C1=O | x | n | x | n | x
COc1ccc(N2CCN(C(=O)C(=O)c3cn(CC(=O)N4CCOCC4)c4ccccc34)CC2)cc1 | n | n | n | n | n
CCN(CCCC(=O)c1ccc(F)cc1)CCc1ccccc1 | n | n | n | 32 | -36
CCOC(=O)c1ccccc1NC(=O)c1cc2c(s1)-c1c(C)cccc1OC2 | n | x | n | n | n
C[C@H](CO)N1C[C@H](C)[C@@H](CN(C)S(=O)(=O)c2ccccc2)Oc2ccc(NS(=O)(=O)c3cn(C)cn3)cc2C1=O | x | n | x | n | x
COc1cccc2sc3ccc(C#Cc4ccc(N)cc4)cc3c(=O)c12 | n | n | n | n | n
O=C(NCCc1ccccc1C(F)(F)F)c1cc(COc2ccccc2)on1 | x | n | x | n | x
Cc1cc(O)ccc1-c1cc(C(=O)NCc2ccc(F)cc2)[nH]n1 | x | u | x | n | x
COc1cc(NC(=O)c2cc([N+](=O)[O-])ccc2NC(=O)CNCc2ccccn2)cc(OC)c1 | n | n | n | 33.6 | n
O=C(CCCn1c(=O)[nH]c2ccccc2c1=O)N1CCN(c2ccccc2)CC1 | n | x | n | n | -37
COc1ccc(OCC(O)CNC(=O)Nc2ccc(C(C)(C)C)cc2)cc1 (centres undefined) | n | n | n | n | n
CCN(CC)CCNC(=O)c1ccc(Cl)c(S(=O)(=O)Nc2ccc(Cl)cc2)c1 | n | -56 | n | n | n
SMILES | D1 potentiator | DRD3 antagonist | D1 ag | D3 ag | D1 antag
CN1CCN(C2=Nc3ccccc3Sc3ccc(Cl)cc32)CC1 | x | x | x | n | x
CNC(=S)N(CCc1c(C)[nH]c2ccc(Cl)cc12)Cc1cccnc1 | n | n | 31 | n | n
CC(C)N(CCCNC(=O)c1ccc(CS(=O)(=O)c2c(Cl)cccc2Cl)o1)Cc1ccccc1 | n | -56 | n | n | n
NC(=O)c1ccc(NCC2COc3ccccc3O2)c([N+](=O)[O-])c1 (centres undefined) | n | n | n | n | -37
CCOc1ccc(Cn2c(CNS(=O)(=O)c3cccc(Cl)c3)nc3cccnc32)cc1 | n | x | n | n | -80.0
O=C(NCc1ccncc1)c1cccc(S(=O)(=O)NCc2ccccc2)c1 | n | n | n | n | n
O=[N+]([O-])c1ccc(O)c2cccnc12 | n | n | n | n | n
Cc1ccc2c(=O)cc(C(=O)Nc3c(C)n(C)n(-c4ccccc4)c3=O)oc2c1C | n | x | n | n | n
CCS(=O)(=O)c1nc2ccccc2n1CC(=O)Nc1ccccc1C(=O)OC | n | x | n | n | n
COCCn1c(CNC(=O)c2ccccc2C)nc2cccnc21 | n | x | n | n | n
COc1ccc(-n2ncc(C(C)NS(=O)(=O)c3cccs3)c2C)cc1 (centres undefined) | n | -76 | n | n | n
CCCCc1c(O)c2ccccc2[nH]c1=O | n | n | n | n | n
Cc1ccc(N2CCN(S(=O)(=O)c3nnc(NC(=O)c4cccc(F)c4)s3)CC2)cc1 | n | x | n | n | n
O=C(c1cc(F)ccc1F)C1CCCN(C(=O)CSc2ccccn2)C1 (centres undefined) | n | n | n | n | -39.9
COc1ccc(C(=O)N/N=C/c2sc(N3CCOCC3)nc2-c2ccccc2)cc1OC | n | n | n | n | n
Cn1cc(-c2cc3n(n2)CCC(=O)N3CCCC(=O)Nc2ccccc2Cl)c2ccccc21 | n | x | n | n | n
O=C(NC(c1ccc(F)cc1)c1ccc2ccccc2n1)C1CCN(CCOc2ccc(Cl)cc2)CC1 (centres undefined) | x | -117.9 | x | n | x
CCCn1ncc(CN2CCC(n3nccc3NC(=O)c3ccccc3Cl)CC2)c1C | n | n | n | n | n
COc1ccc(CN(C)C(=O)C23CC4CC(CC(C4)C2)C3)c(OC)c1 | n | n | n | n | n
COCCN(C(=O)COC(=O)Cc1ccc(Cl)cc1Cl)c1c(N)n(Cc2ccccc2)c(=O)[nH]c1=O | n | n | n | n | n
CC1CN(C(=O)CCC(=O)NCc2cccc(Cl)c2)c2ccccc2S1 (centres undefined) | n | x | n | n | -31.8
CC(=O)c1cccc(NC(=O)Cc2coc3cc4c(cc23)CCC4)c1 | n | n | n | n | n
Cc1oc2ncn(CC(C)C)c(=O)c2c1C(=O)NCCCN1CCCCC1 | n | x | n | n | n
COc1ccc(/C=C/CN2CCC(CO)(Cc3ccccc3Cl)CC2)cc1 | n | n | 109 | n | n
CCc1c(C)nn(C(=O)/C(C#N)=C\N(C)C)c1C | n | n | n | n | n
OC(C#CCN1CCCC1)c1ccccc1 (centres undefined) | n | n | n | n | n
CC(/C=N/NC(=O)c1n[nH]c2c1CCC2)=C\c1ccccc1 | n | n | n | n | -79
COc1ccc(N2CCN(C(=O)C(=O)c3cn(CC(=O)N4CCCCCC4)c4ccccc34)CC2)cc1 | n | n | n | n | -58
C/C(=N\NC(=O)CNc1ccc(F)cc1)c1cc2ccccc2o1 | n | n | n | n | -39.6
COc1cccc(/C=C/C(=O)OCC(=O)NCCC2=CCCCC2)c1 | n | n | n | n | x
